From ChEMBL document CHEMBL1157539, “Thousands of chemical starting points for antimalarial lead identification” (Nature, 2010)

Columns and labels:
Type in all cases: functional
Plasmodium falciparum [1] = test: GSK_TCMDC: Inhibition of Plasmodium falciparum 3D7 in whole red blood cells, using parasite LDH activity as an index of growth. Test compounds present at 2uM
Plasmodium falciparum [2] = test: GSK_TCMDC: Inhibition of Plasmodium falciparum Dd2 in whole red blood cells, using parasite LDH activity as an index of growth. Test compounds present at 2uM
HepG2 = test: GSK_TCMDC: Percent inhibition of human HepG2 cell line. Test compounds present at 10uM.

Nc1nc2c(ncn2COC(COCc2ccccc2)COCc2ccccc2)c(=O)[nH]1.Nc1nc2ncn(COC(COCc3ccccc3)COCc3ccccc3)c2c(=O)[nH]1
Inhibition (Plasmodium falciparum [1]): 86% | Inhibition (Plasmodium falciparum [2]): 57% | Inhibition (HepG2): 18%

O=C(NC1CC1)c1ccc(N2CCCCN2CCc2ccccc2)c(C(F)(F)F)c1.O=C(O)C(F)(F)F
Inhibition (Plasmodium falciparum [1]): 98% | Inhibition (Plasmodium falciparum [2]): 84% | Inhibition (HepG2): 0%

COc1cc2c(cc1OC)CN(CCCCNC(=O)c1ccc(NC(=O)c3cc(Cl)cc(Cl)c3)cc1)CC2
Inhibition (Plasmodium falciparum [1]): 99% | Inhibition (Plasmodium falciparum [2]): 75% | Inhibition (HepG2): 19%

Cc1cc2[nH]c(-c3ccc(C(=O)NCCCN4CCN(c5cccc(Cl)c5)CC4)cc3F)nc2cc1Cl
Inhibition (Plasmodium falciparum [1]): 99% | Inhibition (Plasmodium falciparum [2]): 79% | Inhibition (HepG2): 0%

FC(F)(F)c1cccc(Nc2nc3nonc3nc2NC2C3CC4CC(C3)CC2C4)c1 (configuration not stated)
Inhibition (Plasmodium falciparum [1]): 100% | Inhibition (Plasmodium falciparum [2]): 100% | Inhibition (HepG2): 72%

O=C(O)C(F)(F)F.OC1CCCN(Cc2ccc(-c3ccc(-c4nc5ccccc5[nH]4)cc3)cc2)C1 (configuration not stated)
Inhibition (Plasmodium falciparum [1]): 100% | Inhibition (Plasmodium falciparum [2]): 77% | Inhibition (HepG2): 46%

Br.CC1(C)NC(N)=NC(=N)N1OCCCO
Inhibition (Plasmodium falciparum [1]): 96% | Inhibition (Plasmodium falciparum [2]): 0% | Inhibition (HepG2): 27%

COc1ccc2nc(C)cc(Nc3ccc(N4CCN(C)CC4)cc3)c2c1
Inhibition (Plasmodium falciparum [1]): 100% | Inhibition (Plasmodium falciparum [2]): 3% | Inhibition (HepG2): 1%

CN1CCN(CC(O)CNC(=O)Nc2ccc(Cl)cc2)CC1.O=C(O)C(F)(F)F (configuration not stated)
Inhibition (Plasmodium falciparum [1]): 99% | Inhibition (Plasmodium falciparum [2]): 98% | Inhibition (HepG2): 1%

COc1cc(C=CC(=O)N2CCC3(CC2)CC(=O)c2ccccc2O3)cc(OC)c1OC
Inhibition (Plasmodium falciparum [1]): 88% | Inhibition (Plasmodium falciparum [2]): 66% | Inhibition (HepG2): 7%

COc1cc(OC)nc(-c2cccc(NC(=O)c3ccc4c(=O)n(CCN5CCCCC5)cnc4c3)c2)n1
Inhibition (Plasmodium falciparum [1]): 100% | Inhibition (Plasmodium falciparum [2]): 86% | Inhibition (HepG2): 11%

COc1ccc2nc3cc(Cl)ccc3c(NCCCCN)c2c1.Cl
Inhibition (Plasmodium falciparum [1]): 100% | Inhibition (Plasmodium falciparum [2]): 62% | Inhibition (HepG2): 52%

CCOc1ccc2nc(NC(=O)c3csnn3)sc2c1
Inhibition (Plasmodium falciparum [1]): 100% | Inhibition (Plasmodium falciparum [2]): 98% | Inhibition (HepG2): 6%

O=C(O)C(F)(F)F.OC1CCCN(Cc2ccc(-c3cccc(-c4nc5ccccc5[nH]4)c3)cc2)C1 (configuration not stated)
Inhibition (Plasmodium falciparum [1]): 86% | Inhibition (Plasmodium falciparum [2]): 0% | Inhibition (HepG2): 14%

Cc1ccc(/C=C2/SC(=Nc3ccccc3)NC2=O)c(C)c1
Inhibition (Plasmodium falciparum [1]): 93% | Inhibition (Plasmodium falciparum [2]): 90% | Inhibition (HepG2): 1%

CCN(CCCN1CCCCC1)c1cc(C)nc(Nc2ccc3c(c2)CCC3)n1.O=C(O)C(F)(F)F
Inhibition (Plasmodium falciparum [1]): 100% | Inhibition (Plasmodium falciparum [2]): 93% | Inhibition (HepG2): 32%

CCCN(CCC)c1nn2c(=O)c(C(=O)N3CCN(Cc4ccccc4)CC3)cnc2s1
Inhibition (Plasmodium falciparum [1]): 84% | Inhibition (Plasmodium falciparum [2]): 89% | Inhibition (HepG2): 0%

COc1cccc(NC(=O)NC2CCN(c3ccnc(Nc4ccc(F)cc4)n3)C2)c1 (configuration not stated)
Inhibition (Plasmodium falciparum [1]): 100% | Inhibition (Plasmodium falciparum [2]): 71% | Inhibition (HepG2): 9%

Nc1nc(N)c2c(Oc3cccnc3)cccc2n1
Inhibition (Plasmodium falciparum [1]): 93% | Inhibition (Plasmodium falciparum [2]): 0% | Inhibition (HepG2): 65%

CCCC1(NC[C@@H](O)[C@H](Cc2ccccc2)NC(=O)c2cc(NCC)cc(N3CCCCS3(=O)=O)c2)CCCC1.Cl
Inhibition (Plasmodium falciparum [1]): 100% | Inhibition (Plasmodium falciparum [2]): 97% | Inhibition (HepG2): 0%

Nc1ccc(-c2ccc3ccnc(N)c3c2)cn1.O=C(O)C(F)(F)F
Inhibition (Plasmodium falciparum [1]): 100% | Inhibition (Plasmodium falciparum [2]): 100% | Inhibition (HepG2): 43%

O=C(Cn1c(CCc2cccc(F)c2F)nc(=O)c2ccccc21)N(Cc1ccc(-c2ccc(C(F)(F)F)cc2)cc1)C1CCN(C2=NCCS2)CC1.O=C(O)C(O)C(O)C(=O)O
Inhibition (Plasmodium falciparum [1]): 81% | Inhibition (Plasmodium falciparum [2]): 85% | Inhibition (HepG2): 62%

CCCC1(C)CSc2ccccc2C(c2ccccc2)N1 (configuration not stated)
Inhibition (Plasmodium falciparum [1]): 87% | Inhibition (Plasmodium falciparum [2]): 2% | Inhibition (HepG2): 60%

C=CCOC(=O)N1CCC(CNCc2ccc(-c3ccc(-c4nc5cc(C(F)(F)F)ccc5[nH]4)cc3)cc2)C1.O=C(O)C(F)(F)F (configuration not stated)
Inhibition (Plasmodium falciparum [1]): 100% | Inhibition (Plasmodium falciparum [2]): 98% | Inhibition (HepG2): 44%

CSc1nc2nc(C)c(Cc3cccc(C(F)(F)F)c3)c(C)n2n1
Inhibition (Plasmodium falciparum [1]): 98% | Inhibition (Plasmodium falciparum [2]): 95% | Inhibition (HepG2): 4%

COc1ccc2nccc([C@@H](O)CN3CCC(NC(=O)c4ccc(OC)c(N)c4)CC3)c2c1.CS(=O)(=O)O
Inhibition (Plasmodium falciparum [1]): 93% | Inhibition (Plasmodium falciparum [2]): 0% | Inhibition (HepG2): 9%

COc1ccc(NC(=O)Nc2cccc(-c3ccc(-c4nc5cc(C(F)(F)F)ccc5[nH]4)cc3)c2)cc1
Inhibition (Plasmodium falciparum [1]): 100% | Inhibition (Plasmodium falciparum [2]): 29% | Inhibition (HepG2): 46%

CCNc1cc(C(=O)N[C@@H](Cc2ccccc2)[C@H](O)CNC2(CC)CCCCC2)cc(N2CCCCS2(=O)=O)c1.Cl
Inhibition (Plasmodium falciparum [1]): 98% | Inhibition (Plasmodium falciparum [2]): 98% | Inhibition (HepG2): 3%

FC(F)(F)c1ccc2[nH]c(-c3ccc(-c4cccc(CNCc5cnn(-c6ccccc6)n5)c4)s3)nc2c1.O=C(O)C(F)(F)F
Inhibition (Plasmodium falciparum [1]): 100% | Inhibition (Plasmodium falciparum [2]): 91% | Inhibition (HepG2): 38%

CNCc1cccc(-c2ccc3ccnc(N)c3c2)c1
Inhibition (Plasmodium falciparum [1]): 100% | Inhibition (Plasmodium falciparum [2]): 98% | Inhibition (HepG2): 20%

O=C(N[C@H](CC1CCCCC1)C(=O)NC1CCCc2ccccc21)c1ccc(O)c(-c2cccc([N+](=O)[O-])c2)c1 (some centres not stated)
Inhibition (Plasmodium falciparum [1]): 99% | Inhibition (Plasmodium falciparum [2]): 98% | Inhibition (HepG2): 0%

O=C1COc2ccccc2N1C/C=C(\CN1CCC(c2ccccc2)CC1)c1cc(Cl)cc(Cl)c1
Inhibition (Plasmodium falciparum [1]): 91% | Inhibition (Plasmodium falciparum [2]): 72% | Inhibition (HepG2): 14%

Cc1cc(NCCC(=O)Nc2ccccc2)nc(NCCOc2ccccc2)n1.O=C(O)C(F)(F)F
Inhibition (Plasmodium falciparum [1]): 100% | Inhibition (Plasmodium falciparum [2]): 9% | Inhibition (HepG2): 5%

O=C(/C=C/c1ccc(Cl)cc1)NCCCCCN1CCCC(C(=O)Nc2ccc(Cl)cc2)C1 (configuration not stated)
Inhibition (Plasmodium falciparum [1]): 94% | Inhibition (Plasmodium falciparum [2]): 6% | Inhibition (HepG2): 24%

Cc1ccc(NC(=O)Nc2ccc(Cl)cc2)cc1-c1cccc(C(=O)Nc2ccc(F)cc2)c1
Inhibition (Plasmodium falciparum [1]): 96% | Inhibition (Plasmodium falciparum [2]): 52% | Inhibition (HepG2): 8%

Cc1ccccc1C(O)CNc1ccnc(Nc2cccc(C#N)c2)n1 (configuration not stated)
Inhibition (Plasmodium falciparum [1]): 94% | Inhibition (Plasmodium falciparum [2]): 12% | Inhibition (HepG2): 22%

O=C(O)C(F)(F)F.c1cc(-c2ccc(CNCCCN3CCOCC3)cc2)cc(-c2nc3ccccc3[nH]2)c1
Inhibition (Plasmodium falciparum [1]): 100% | Inhibition (Plasmodium falciparum [2]): 0% | Inhibition (HepG2): 26%

CCN(CC)CCNC(=O)/C(=C/C=C/c1cc2cc(Cl)c(Cl)cc2[nH]1)OC
Inhibition (Plasmodium falciparum [1]): 88% | Inhibition (Plasmodium falciparum [2]): 31% | Inhibition (HepG2): 30%

FC(F)(F)c1ccc2[nH]c(-c3ccc(-c4cccc(CN5CCC(CCN6CCCCC6)CC5)c4)cc3)nc2c1.O=C(O)C(F)(F)F
Inhibition (Plasmodium falciparum [1]): 100% | Inhibition (Plasmodium falciparum [2]): 96% | Inhibition (HepG2): 100%

COc1cccc(CN2CCCC(COC(c3ccc(F)cc3)c3ccc(F)cc3)C2)c1O (configuration not stated)
Inhibition (Plasmodium falciparum [1]): 98% | Inhibition (Plasmodium falciparum [2]): 100% | Inhibition (HepG2): 24%

Cc1ccc(C)c2sc(N3CCN(C(=O)c4ccc([N+](=O)[O-])o4)CC3)nc12
Inhibition (Plasmodium falciparum [1]): 96% | Inhibition (Plasmodium falciparum [2]): 89% | Inhibition (HepG2): 0%

O=c1c2ccccc2[nH]c2cc(Cl)ccc12
Inhibition (Plasmodium falciparum [1]): 95% | Inhibition (Plasmodium falciparum [2]): 86% | Inhibition (HepG2): 24%

O=C(NC1CCN(c2ccnc3cc(Cl)ccc23)C1)c1ccc(F)cc1.O=C(O)C(F)(F)F (configuration not stated)
Inhibition (Plasmodium falciparum [1]): 94% | Inhibition (Plasmodium falciparum [2]): 97% | Inhibition (HepG2): 26%

O=S(=O)(Nc1cccc(F)c1CNCc1ccccn1)c1ccc(Cl)c(Cl)c1
Inhibition (Plasmodium falciparum [1]): 92% | Inhibition (Plasmodium falciparum [2]): 34% | Inhibition (HepG2): 45%

Cl.O=c1n(CC2CCCCC2)c2cc(Cl)cc(OCCNc3ccncc3)c2n1CC1CCCCC1
Inhibition (Plasmodium falciparum [1]): 100% | Inhibition (Plasmodium falciparum [2]): 64% | Inhibition (HepG2): 2%

CCN(CC)CCCC(C)N=c1cc(C=Cc2ccccc2Cl)[nH]c2cc(Cl)ccc12.O=P(O)(O)O (configuration not stated)
Inhibition (Plasmodium falciparum [1]): 99% | Inhibition (Plasmodium falciparum [2]): 77% | Inhibition (HepG2): 0%

CO/C(=C\C=C/c1cc2cc(Cl)c(Cl)cc2[nH]1)C(=O)NC1CC(C)(C)N(C)C(C)(C)C1
Inhibition (Plasmodium falciparum [1]): 93% | Inhibition (Plasmodium falciparum [2]): 34% | Inhibition (HepG2): 65%

O=C(Nc1ccc(Cl)cc1)Nc1ccc(-c2csc(-c3nc4ccccc4[nH]3)c2)cc1
Inhibition (Plasmodium falciparum [1]): 90% | Inhibition (Plasmodium falciparum [2]): 40% | Inhibition (HepG2): 59%

CCOC(=O)c1ccc(NC(=O)N(Cc2ccc(-c3ccc(CN4CCNCC4)cc3)cc2)Cc2cccnc2)cc1.O=C(O)C(F)(F)F
Inhibition (Plasmodium falciparum [1]): 94% | Inhibition (Plasmodium falciparum [2]): 34% | Inhibition (HepG2): 13%
